Measured values as given in PubChem BioAssay (NCATS).
Results filed as inconclusive are left out. Entries that show only a call come without a potency. Activity calls are given as the source filed them. Calls follow the shape of the dose curve; as a rule, active = well fitted cell-killing curve with a large enough effect; inconclusive = small, poorly fitted or top-dose-only effect, or effect the other way; inactive = flat fitted curve, though single readings scatter. Where a SMILES comes first, the peptide text is derived from it.

System: Tov-21-G
Experiment: Primary qHTS to identify gynecologic anti-cancer compounds using libraries of approved drugs and bioactive compounds (AID 1345084); also: nearly all actives have a fitted effect of over 55% in size
Conditions: Gynecologic cancer cell panel viability, ATPlite luminescence, 48 h; series mostly up to 57.5 µM
Summary of the method: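 Cells, 1,000 per well, were allowed to settle for 16 h at 37 C before compound addition. Five concentrations were tested for 48 h, and viability was read by ATPlite luminescence after 15 min at room temperature.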

Row | SMILES | Potency
1 | CCCCCN(CCCOC)C(=O)C(CCC(=O)O)NC(=O)c1ccc(Cl)c(Cl)c1 (stereo not given) | inactive
2 | CCCCCCn1c(=O)c2c(ncn2C)n(C)c1=O | inactive
3 | CCCc1ncc(C(=O)O)s1 | inactive
4 | C/C(=N/NC(=O)c1ccncc1)C(=O)O | inactive
5 | COC(=O)/C=C(/C)N | inactive
6 | NS(=O)(=O)c1cc2c(cc1Cl)CN(C1CCCCC1)C2=O | inactive
7 | O=C1NC(c2ccccc2)(c2ccccc2)C(=O)N1COP(=O)(O)O | inactive
8 | CCc1cccc2c(CCO)c[nH]c12 | inactive
9 | CCCCC(CC)CNC(=O)CC(C)OC(=O)CCC(=O)O (stereo not given) | inactive
10 | O=C(O)c1ccc(OCCN2CCCCC2)cc1 | inactive
11 | CCCC(=O)O[C@]1(C(=O)CC)CC[C@H]2[C@@H]3CCC4=CC(=O)CC[C@]4(C)[C@H]3[C@@H](O)C[C@@]21C | inactive
12 | CC(C)N(CCC(=O)c1ccc2ccccc2c1)Cc1ccccc1 | inactive
13 | COC(=O)CCCCC(CCSS/C(CCO)=C(\C)N(C=O)Cc1cnc(C)nc1N)SC(C)=O (stereo not given) | inactive
14 | O=C1CC2(CCCC2)CC(=O)N1 | inactive
15 | CCCCOCCOC(=O)c1cccnc1 | inactive
16 | CC(=O)N[C@@H](CO)C(=O)N[C@@H](CC(=O)O)C(=O)N[C@@H](CCCCN)C(=O)N1CCC[C@H]1C(=O)O (Ac-SDKP-OH) | inactive
17 | CC(=O)O[C@@H]1CC2C3CCc4cc(OC(=O)c5ccccc5)ccc4C3CCC2(C)[C@H]1OC(C)=O (stereo not given in full) | inactive
18 | Cc1ccc2c(Cl)cc(Cl)c(O)c2n1 | inactive
19 | CC(Oc1c(Cl)cccc1Cl)C1=NCCN1 (stereo not given) | inactive
20 | N#CC1(c2ccc(F)cc2)CCC(=O)CC1 | inactive
